{
  "source": "PubChem BioAssay (EPA / NIEHS)",
  "note": "Results filed as inconclusive are left out. Activity calls are given as the source filed them. Rule for the calls: active = hit-call score of the fitted dose curve at least 0.9, where 1 is the maximum; inconclusive = response in the unintended direction; inactive = score below 0.9.",
  "data": [
    {"assay": "ACEA_ER_AUC_viability: ACEA Biosciences xCELLigence Real-Time Cell Analysis on Estrogen Receptor Agonism for Viability (AID 2283782);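 note: continuous compound exposure with impedance area under curve over 80 h; hit means loss of impedance signal meaning reduced cell growth or viability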", "how_it_was_run": "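T-47D; phenol red-free RPMI1640 + 10% CS-FBS; 8 conc., 1:4 serial, max 100 uM final, ≤0.5% DMSO; n = 2; continuous exposure; impedance monitored to 80 h post-dose; AUC vs DMSO.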", "values": [
      {"smiles": "COCN(COC)c1nc(N(COC)COC)nc(N(COC)COC)n1", "outcome": "inactive"},
      {"smiles": "Cc1ccc(C(=O)c2ccccc2)cc1", "AC50": "72.3 µM (active)"},
      {"smiles": "O=C(O)C(F)(F)OC(F)(F)C(F)(F)OC(F)(F)C(F)(F)OC(F)(F)C(F)(F)C(F)(F)C(F)(F)F", "AC50": "119 µM (active)"},
      {"smiles": "Nc1ccn([C@@H]2O[C@H](CO)[C@@H](O)C2O)c(=O)n1", "note": "(stereo not given in full)", "AC50": "9.92 µM (active)"},
      {"smiles": "C=CCOCC(CO)(CO)CO", "outcome": "inactive"},
      {"smiles": "OCCN1CN(CCO)CN(CCO)C1", "AC50": "81.8 µM (active)"},
      {"smiles": "O=C1C=CC(=O)N1c1cccc(N2C(=O)C=CC2=O)c1", "AC50": "23.6 µM (active)"},
      {"smiles": "OCC(F)(F)C(F)(F)C(F)(F)C(F)(F)C(F)(F)C(F)(F)C(F)(F)C(F)(F)C(F)(F)C(F)(F)C(F)(F)F", "AC50": "16.6 µM (active)"},
      {"smiles": "C=Cc1ccc(O)c(OC)c1", "outcome": "inactive"},
      {"smiles": "O=C(O)C(=O)O", "outcome": "inactive"},
      {"smiles": "O=S(=O)(O)C(F)(F)C(F)(F)C(F)(F)C(F)(F)C(F)(F)C(F)(F)C(F)(F)C(F)(F)C(F)(F)C(F)(F)F", "outcome": "inactive"},
      {"smiles": "c1ccc2c(c1)CCC2", "outcome": "inactive"},
      {"smiles": "CCOC=C(C(=O)OCC)C(=O)OCC", "outcome": "inactive"},
      {"smiles": "CC(C)(O)C(=O)c1ccccc1", "outcome": "inactive"},
      {"smiles": "COc1cccc(O)c1", "outcome": "inactive"},
      {"smiles": "CN(CCO)S(=O)(=O)C(F)(F)C(F)(F)C(F)(F)C(F)(F)C(F)(F)C(F)(F)C(F)(F)C(F)(F)F", "outcome": "inactive"},
      {"smiles": "CCCCN(C)C", "outcome": "inactive"},
      {"smiles": "Oc1cc2ccccc2cc1O", "AC50": "40.8 µM (active)"},
      {"smiles": "CCN(CCC#N)c1ccccc1", "outcome": "inactive"},
      {"smiles": "CC(C)(C)c1ccc(O)c(O)c1", "AC50": "23.4 µM (active)"},
      {"smiles": "CCOC(OCC)C(=O)c1ccccc1", "outcome": "inactive"},
      {"smiles": "C=CC(C)(CCC=C(C)C)OC(C)=O", "note": "(stereo not given)", "outcome": "inactive"},
      {"smiles": "O=C(O)CCC(F)(F)C(F)(F)C(F)(F)C(F)(F)C(F)(F)C(F)(F)F", "outcome": "inactive"},
      {"smiles": "CCCCCCCCCCCCCCC", "outcome": "inactive"},
      {"smiles": "CCCCCCC(C)(C)C(=O)O", "outcome": "inactive"},
      {"smiles": "O=S(=O)(O)c1ccccc1", "outcome": "inactive"},
      {"smiles": "Cn1sccc1=O", "AC50": "40.2 µM (active)"},
      {"smiles": "CC(C)(C)C1CCCCC1O", "note": "(stereo not given)", "AC50": "77.7 µM (active)"},
      {"smiles": "CC(C)CCOCCC(C)C", "AC50": "37.5 µM (active)"},
      {"smiles": "CCCCCC(C)OC(=O)COc1ccc(Cl)c2cccnc12", "note": "(stereo not given)", "outcome": "inactive"}
    ]},
    {"assay": "STM_H9_NormalizedViability: Cytotoxicity Assessment at 120 hours in the Stemina devTOX quickPredict H9 human embryonic stem cell (hESC)-based Assay (AID 2283784)", "how_it_was_run": "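Pluripotent H9 cells dosed, fresh medium plus compound q24h → cell layer read by CellTiter-Fluor → RFU blank-corrected, normalized to DMSO 0.1% mean. Loss-of-signal fit, DMSO as baseline.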", "values": [
      {"smiles": "C=Cc1ccc(O)c(OC)c1", "AC50": "77.6 µM (active)"},
      {"smiles": "CC1=CC(=O)c2ccccc2C1=O", "outcome": "inactive"},
      {"smiles": "CC(C)(C)c1ccc(O)c(O)c1", "AC50": "86.5 µM (active)"},
      {"smiles": "Cn1sccc1=O", "outcome": "inactive"},
      {"smiles": "Oc1c(Cl)cc(Cl)cc1Sc1cc(Cl)cc(Cl)c1O", "outcome": "inactive"}
    ]}
  ]
}
